The nature of test [1]: ATG_CRE_CIS: Attagene CIS-FACTORIAL HepG2 Assay for human cAMP Responsive Element (CRE) binding protein 3 (AID 2282926). To be noted: HepG2 CRE cis-reporter, Attagene multiplexed mRNA; actives raise or lower the signal. Summed up: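 Multiplexed transcription-unit reporters transfected into HepG2; 24 h dosing; RT-PCR/capillary electrophoresis fluorescence read-out; bidirectional fit vs DMSO.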

The target in test [2] is CCAAT/enhancer-binding protein beta (Homo sapiens) (UniProt P17676). The test can be described thus: ATG_C_EBP_CIS: Attagene CIS-FACTORIAL HepG2 Assay for human CCAAT/Enhancer Binding Protein (C/EBP) beta (AID 2282927). To be noted: HepG2 Attagene cis-factorial transcription factor reporter; actives raise or lower the signal. Summed up:
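Endogenous C/EBPb-driven reporter transcripts measured in transfected human HepG2 cells at 24 h via RT-PCR and capillary electrophoresis of labelled fragments. Activity fitted in both directions relative to DMSO baseline.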

Test [3] in a line: ATG_CMV_CIS: Attagene CIS-FACTORIAL HepG2 Assay for human CMV (Internal Marker) (AID 2282928).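 Note: endpoint acts as a background internal control marker rather than a target.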 The note with it: HepG2 CMV promoter reporter, transcription factor profiling; actives raise or lower the signal. In a few lines: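 After transient transfection of HepG2 with reporter transcription units driven by cis-regulatory promoters, cells receive test chemical for 24 h. Labeled reporter amplicons, digested with HpaI, are sized and quantified by capillary electrophoresis against DMSO.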

Test [4] is described as follows: ATG_DR4_LXR_CIS: Attagene CIS-FACTORIAL HepG2 Assay for human Liver X Receptor (LXR), DR4 submotif (AID 2282929). To be noted: HepG2 Attagene DR4 cis-reporter, mRNA transcription; AC50: actives raise or lower the signal unless noted; outcome: actives raise or lower the signal unless noted. In a few lines: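 HepG2 cells transiently transfected with cis-promoter-driven multiplexed reporter units (DR4 element) were dosed for 24 h. Reporter mRNA was quantified by RT-PCR, fluorescent primer extension, HpaI digestion and capillary electrophoresis; bidirectional fitting versus DMSO baseline.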

Test [5] concerns the target Aryl hydrocarbon receptor (Homo sapiens) (UniProt P35869). Put plainly: ATG_Ahr_CIS: Attagene CIS-FACTORIAL HepG2 Assay for human Aryl Hydrocarbon Receptor (Ahr) (AID 2282930). To be noted: HepG2 AhR cis-factorial reporter transcription; actives raise or lower the signal. In a few lines:
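Reporter mRNA levels, quantified by RT-PCR and fluorescent capillary electrophoresis, reflect endogenous AhR transcriptional activity in HepG2 cells carrying transfected cis-promoter reporter constructs. Readout at 24 h post-dose; gain or loss fitted against DMSO baseline.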

Test [6] in a line: ATG_AP_1_CIS: Attagene CIS-FACTORIAL HepG2 Assay for human Activator Protein 1 (AP-1) (AID 2282931). To be noted: HepG2 Attagene cis-factorial AP-1 reporter mRNA; actives raise or lower the signal. Summed up: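 HepG2 cells transiently transfected with cis-element-driven multiplex reporter units; 24 h compound exposure. Reporter mRNA quantified by RT-PCR, FAM-labelled fragments resolved by capillary electrophoresis; bidirectional fit versus DMSO baseline.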

Test [7] in a line: ATG_AP_2_CIS: Attagene CIS-FACTORIAL HepG2 Assay for human Activator Protein 2 (AP-2) (AID 2282932). To be noted: HepG2 AP-2 cis-reporter, Attagene transcription factor profiling; AC50: actives raise or lower the signal unless noted; outcome: actives raise or lower the signal unless noted. Summed up:
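Step one: transient transfection of HepG2 with reporter transcription units. Step two: 24 h chemical exposure. Step three: RNA extraction, RT-PCR, labelled fragment analysis by capillary electrophoresis; DMSO serves as baseline.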

A short description of test [8]: ATG_BRE_CIS: Attagene CIS-FACTORIAL HepG2 Assay for human Bone Morphogenetic Protein (BMP) Response Element (BRE) (AID 2282933). The note with it: HepG2 BMP response element reporter, Attagene transcription factor profiling; actives raise or lower the signal. In a few lines:
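HepG2 cells transiently transfected with multiplexed cis-element reporter units were dosed with chemical for 24 h. Reporter mRNA was measured by RT-PCR with fluorescent labelling, HpaI digestion and capillary electrophoresis; bidirectional fitting relative to DMSO.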

For test [9], the target named is Retinoic acid receptor alpha (Homo sapiens) (UniProt P10276). Put plainly: ATG_DR5_RAR_CIS: Attagene CIS-FACTORIAL HepG2 Assay for human Retinoic Acid Receptor Alpha (RARE), DR5 submotif (AID 2282934).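 For AC50: reporter responds to endogenous RAR alpha beta and gamma in HepG2 not RARA alone.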 To be noted: HepG2 Attagene cis-factorial RARE DR5 reporter, mRNA; actives raise or lower the signal. Summed up: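 Reporter transcripts from a DR5-regulated unit, measured via RT-PCR plus capillary electrophoresis, reflect endogenous RAR activity in transiently transfected human HepG2 liver cells. Exposure lasted 24 h; gain or loss of signal scored against DMSO.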
Retinoic acid receptor alpha (Homo sapiens), sequence (P10276 whole entry, looked up): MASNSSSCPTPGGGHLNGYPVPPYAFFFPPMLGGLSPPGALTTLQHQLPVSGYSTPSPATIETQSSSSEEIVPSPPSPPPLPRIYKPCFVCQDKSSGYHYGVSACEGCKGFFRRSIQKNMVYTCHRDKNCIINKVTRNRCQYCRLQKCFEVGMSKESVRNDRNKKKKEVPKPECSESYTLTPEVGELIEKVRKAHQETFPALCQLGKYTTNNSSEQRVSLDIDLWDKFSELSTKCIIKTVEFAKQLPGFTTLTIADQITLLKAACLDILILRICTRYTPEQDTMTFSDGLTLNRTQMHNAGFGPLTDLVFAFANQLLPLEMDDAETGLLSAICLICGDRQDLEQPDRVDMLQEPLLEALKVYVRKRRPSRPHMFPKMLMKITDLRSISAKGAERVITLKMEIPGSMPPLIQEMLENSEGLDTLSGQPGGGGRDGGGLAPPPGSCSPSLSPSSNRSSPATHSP

Test [10] deals with Transcription factor E2F1 (Homo sapiens) (UniProt Q01094). Put plainly: ATG_E2F_CIS: Attagene CIS-FACTORIAL HepG2 Assay for human E2F Transcription Factor 1 (AID 2282935). The note with it: HepG2 Attagene cis-reporter, E2F reporter RNA transcripts; actives raise or lower the signal. Summed up: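 Total RNA from 24 h-treated, reporter-transfected HepG2 cells undergoes DNase I treatment, oligo(dT) reverse transcription, PCR and 6-FAM primer extension before capillary electrophoresis.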
Transcription factor E2F1 (Homo sapiens), sequence (Q01094 whole entry, looked up): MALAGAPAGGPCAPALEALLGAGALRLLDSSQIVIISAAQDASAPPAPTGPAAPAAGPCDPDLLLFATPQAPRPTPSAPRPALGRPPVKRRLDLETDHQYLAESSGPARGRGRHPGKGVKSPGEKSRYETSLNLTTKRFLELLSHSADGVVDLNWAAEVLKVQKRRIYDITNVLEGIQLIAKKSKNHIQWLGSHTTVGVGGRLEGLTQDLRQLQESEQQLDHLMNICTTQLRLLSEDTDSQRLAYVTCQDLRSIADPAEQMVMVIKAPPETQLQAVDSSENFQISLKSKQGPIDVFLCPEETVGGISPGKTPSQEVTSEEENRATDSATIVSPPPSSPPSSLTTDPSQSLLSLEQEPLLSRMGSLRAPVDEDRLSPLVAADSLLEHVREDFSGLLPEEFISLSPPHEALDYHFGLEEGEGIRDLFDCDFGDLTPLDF

Activity calls are given as the source filed them. Rule for the calls: active = hit-call score of the fitted dose curve at least 0.9, where 1 is the maximum; inactive = score below 0.9.

Aryl hydrocarbon receptor (Homo sapiens), sequence (P35869 whole entry, looked up): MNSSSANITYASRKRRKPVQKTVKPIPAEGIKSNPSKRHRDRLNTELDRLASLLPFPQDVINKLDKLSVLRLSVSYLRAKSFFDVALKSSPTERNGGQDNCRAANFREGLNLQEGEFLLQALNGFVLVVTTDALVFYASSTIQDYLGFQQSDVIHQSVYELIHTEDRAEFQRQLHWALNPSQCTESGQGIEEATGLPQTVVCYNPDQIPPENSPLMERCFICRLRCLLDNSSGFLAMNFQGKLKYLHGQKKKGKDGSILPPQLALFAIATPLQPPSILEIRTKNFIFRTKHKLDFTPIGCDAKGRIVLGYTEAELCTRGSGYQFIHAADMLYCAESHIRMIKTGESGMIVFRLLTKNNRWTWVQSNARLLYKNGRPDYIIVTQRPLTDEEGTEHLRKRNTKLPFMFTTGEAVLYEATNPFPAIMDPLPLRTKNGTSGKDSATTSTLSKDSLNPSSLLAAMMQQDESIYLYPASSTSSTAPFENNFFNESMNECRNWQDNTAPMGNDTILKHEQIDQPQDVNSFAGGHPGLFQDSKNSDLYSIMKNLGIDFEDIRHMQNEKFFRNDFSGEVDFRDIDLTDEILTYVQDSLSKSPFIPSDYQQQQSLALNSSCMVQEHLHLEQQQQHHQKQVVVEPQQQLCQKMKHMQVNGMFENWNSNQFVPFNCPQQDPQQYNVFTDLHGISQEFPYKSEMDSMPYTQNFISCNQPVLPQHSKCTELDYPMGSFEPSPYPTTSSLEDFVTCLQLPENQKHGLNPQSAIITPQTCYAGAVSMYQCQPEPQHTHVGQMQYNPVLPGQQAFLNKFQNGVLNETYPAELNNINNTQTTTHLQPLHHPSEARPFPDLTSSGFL
CCAAT/enhancer-binding protein beta (Homo sapiens), sequence (P17676 whole entry, looked up, the tested form may be a part): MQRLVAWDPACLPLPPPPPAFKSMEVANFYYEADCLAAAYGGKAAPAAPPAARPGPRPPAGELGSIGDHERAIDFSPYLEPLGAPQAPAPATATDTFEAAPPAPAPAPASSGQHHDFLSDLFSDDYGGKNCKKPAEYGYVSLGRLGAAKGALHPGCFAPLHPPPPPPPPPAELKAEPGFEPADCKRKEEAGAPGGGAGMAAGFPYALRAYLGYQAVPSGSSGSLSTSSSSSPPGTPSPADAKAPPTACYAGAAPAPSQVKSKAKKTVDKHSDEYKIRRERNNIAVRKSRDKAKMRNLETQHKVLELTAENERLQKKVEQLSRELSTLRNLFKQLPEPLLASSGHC

Regarding `CCCCC(CC)C(=O)OCCOCCOCCOCCOC(=O)C(CC)CCCC` (centres undefined), the outcome in test [1], in [2], in test [3], in test [4], in [5] and in [6] was inactive. Also, the molecule was called inactive in [7], in [8], in test [9] and in test [10].

For the molecule `CCCCCCCCCCCCCC[n+]1ccccc1`, the call in test [1], in [2], in test [3], in test [4], in test [5] and in test [9] was inactive. In test [10], the molecule was classed as inactive. In addition, the AC50 (as a rule, the concentration giving half of the maximal activity seen) in test [6] is 0.252 µM (active); in test [7], 19.8 µM (active).

As for `CC(C)(c1ccc(Oc2ccc(N)cc2)cc1)c1ccc(Oc2ccc(N)cc2)cc1`, the molecule was called inactive in test [1], in test [2], in [3], in test [4], in test [5] and in [6]. For the same molecule, the call in test [7], in test [9] and in [10] was inactive.

Consider `C=CC(=C)CC/C=C(\C)CCC=C(C)C`, for which the call in [1], in [2], in test [3], in test [4], in test [5] and in [6] was inactive. Also, the outcome in test [7], in test [8] and in test [10] was inactive.

For `FC(F)(F)C1(F)C(F)(F)C(F)(F)C(F)(F)C1(F)F`, the molecule was classed as inactive in test [1], in test [2], in test [3], in [4], in test [5] and in test [6]. Moreover, the call in test [7], in test [9] and in test [10] was inactive.

Consider `C=CCOCC(CO)(CO)CO`, for which the call in test [1], in test [2], in [3], in test [4], in test [5] and in test [6] was inactive. Also, the call in [7], in test [9] and in [10] was inactive.

Turning to `FC(F)(F)C1(F)C(F)(F)C(F)(F)C(F)(F)C(F)(C(F)(F)F)C1(F)F` (centres undefined), the outcome in test [1], in test [2], in test [3], in test [4], in test [5] and in test [6] was inactive. For the same molecule, the outcome in test [7], in test [8], in test [9] and in [10] was inactive.

For `COC(=O)C(F)(F)C(F)(F)C(F)(F)C(F)(F)C(F)(F)F`, the molecule was classed as inactive in test [1], in [2], in test [3], in test [4], in test [5] and in test [6]. Further, the outcome in [7], in [8], in test [9] and in test [10] was inactive.

On to `CCCCCC(C)OC(=O)COc1ccc(Cl)c2cccnc12` (centres undefined), for which the molecule was called inactive in test [1], in [2], in test [3], in [5], in [6] and in [7]. Further, the molecule was called inactive in [9] and in test [10]. Further, the AC50 in [4] is 100 µM (active).

On to `C=CC(=O)OCCC(F)(F)C(F)(F)C(F)(F)C(F)(F)C(F)(F)C(F)(F)C(F)(F)C(F)(F)F`, for which the call in [1], in test [2], in test [3], in test [4], in [5] and in test [6] was inactive. Also, the molecule was classed as inactive in [7] and in test [10]. The AC50 in test [9] is 15.2 µM (active).

On to `Cn1sccc1=O`, for which the AC50 is 154 µM (active) in test [1]; 161 µM (active) in test [2]; 190 µM (active) in test [3]; 74.2 µM (active) in test [4]; 34.7 µM (active) in test [8]; 168 µM (active) in test [9]. For the same molecule, the outcome in [5], in [6], in test [7] and in test [10] was inactive.

For the molecule `c1ccc(CNc2ncnc3c2ncn3C2CCCCO2)cc1` (centres undefined), the molecule was classed as inactive in test [1], in [2], in [3], in [4], in test [6] and in test [7]. The molecule was classed as inactive in [8], in test [9] and in [10]. The AC50 in test [5] is 57 µM (active).

Regarding `CCOCCOCC`, the outcome in test [1], in [2], in test [3], in test [4], in [5] and in test [6] was inactive. In addition, the outcome in [7], in test [8], in test [9] and in test [10] was inactive.

For `O=C1C=CC(=O)N1c1cccc(N2C(=O)C=CC2=O)c1`, the molecule was called inactive in [1], in test [2], in test [3], in test [4], in test [5] and in test [6]. The molecule was called inactive in test [7], in test [8], in [9] and in [10].

For `Clc1ccc(Nc2nnc(Cc3ccncc3)c3ccccc23)cc1`, the result in test [1], in test [2], in [3], in test [4], in test [5] and in [7] was inactive. Further, the call in test [9] and in test [10] was inactive. In addition, the AC50 in test [6] was 42 µM (active).

For the molecule `O=C(O)CCC(F)(F)C(F)(F)C(F)(F)C(F)(F)C(F)(F)F`, the outcome in test [1], in test [2], in test [3], in [4], in test [5] and in [6] was inactive. Besides, the result in test [7], in test [9] and in test [10] was inactive.

On to `CCCCN(C)C`, for which the result in test [1], in test [2], in [3], in test [4], in test [5] and in test [6] was inactive. The molecule was classed as inactive in test [7], in test [9] and in test [10].

Consider `O=P(O)(O)CCC(F)(F)C(F)(F)C(F)(F)C(F)(F)C(F)(F)C(F)(F)C(F)(F)C(F)(F)F`, for which the result in test [1], in test [2], in test [3], in test [4], in test [5] and in test [6] was inactive. Also, the molecule was called inactive in test [8], in test [9] and in [10].

Turning to `C=CC(=O)OCC(CO)(COCC(COC(=O)C=C)(COC(=O)C=C)COC(=O)C=C)COC(=O)C=C`, the molecule was classed as inactive in [1], in test [2], in [5] and in test [6]. The AC50 in test [3] is 2.97 µM (active); in test [4], 4.59 µM (active); in [9], 11 µM (active); in test [10], 19.6 µM (active).

With `CCCCCCCCCC=CCC1CC(=O)OC1=O` (centres undefined), the call in test [1], in [2], in test [4], in test [6], in test [7] and in [10] was inactive. Besides, the AC50 in [3] was 66.8 µM (active).

Turning to `C=CC(=O)OCCC(F)(F)C(F)(F)C(F)(F)C(F)(F)C(F)(F)C(F)(F)F`, the molecule was classed as inactive in test [1], in test [2], in test [3], in [4], in test [5] and in test [6]. For the same molecule, the molecule was classed as inactive in test [8], in test [9] and in test [10].

In the case of `Oc1cc2ccccc2cc1O`, the outcome in [1], in test [2], in test [3], in [4], in test [7] and in test [9] was inactive. Moreover, in test [10], the molecule was classed as inactive. Further, the AC50 in test [5] was 21.1 µM (active); in [6], 70.2 µM (active).

Regarding `O=c1cc(-c2ccccc2)oc2ccc3ccccc3c12`, the outcome in [1], in test [2], in test [3], in test [4], in test [6] and in test [7] was inactive. Besides, the call in [8] and in test [10] was inactive.

Regarding `Cc1ccc(S(=O)(=O)O)cc1`, the result in test [1], in test [2], in test [3], in test [4], in test [5] and in test [6] was inactive. The result in test [8], in [9] and in [10] was inactive.

The values above are taken from PubChem BioAssay (EPA / NIEHS).
